PubChem BioAssay (NCATS)
Values joined by “and” are separate entries in the source; they are usually repeats but may differ in a detail not shown here. Equal values may be shown once. Inconclusive results are not listed. A call without a number means that no potency is given here. Where a structure was tested more than once in an assay, its records may differ in their call. Active and inactive are the calls of the source. The call rests on the fitted dose curve; in most records, active means well fitted curve in the direction sought with a large enough effect; inconclusive means small, poorly fitted or top-dose-only effect, or another doubt; inactive means no such curve, though single readings can be large; an effect the other way counts as inactive or inconclusive.

Tests used:
MKL-1 = assay: qHTS assay to identify novel small-molecules to repurpose for Merkel cell carcinoma treatment (AID 1296009); conditions: MCC and control cell lines, CellTiter-Glo viability, 72 h; series mostly up to 46 µM; further: nearly all actives have a fitted effect of over 60% in size
Summary of the method: (§1)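 Luminescence from CellTiter-Glo, read 10 min after addition at room temperature, reported viability following a 72 hr, 37 degree celsius treatment with NPC or MIPE compounds in titration; values normalized to plate controls.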

NIH3T3 = assay: as above; conditions: MCC and control cell lines, CellTiter-Glo viability, 72 h; at 44.8 µM (top of the series) unless noted
Summary of the method: as §1

UISO = assay: as above; conditions: MCC and control cell lines, CellTiter-Glo viability, 72 h; series mostly up to 46 µM
Summary of the method: as §1

WaGa = assay: as above; conditions: MCC and control cell lines, CellTiter-Glo viability, 72 h; series mostly up to 46 µM
Summary of the method: as §1

C33A = assay: Primary qHTS to identify gynecologic anti-cancer compounds using libraries of approved drugs and bioactive compounds (AID 1345084); conditions: Gynecologic cancer cell panel viability, ATPlite luminescence, 48 h; series mostly up to 57.5 µM; further: nearly all actives have a fitted effect of over 55% in size
Summary of the method: (§2)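 In this quantitative HTS, cell killing is estimated from loss of ATP-dependent luciferase light. Cells see five compound concentrations over a 48 h exposure.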

CAOV3 = assay: as above; conditions: Gynecologic cancer cell panel viability, ATPlite luminescence, 48 h; series mostly up to 57.5 µM
Summary of the method: as §2

CASKI = assay: as above; conditions: Gynecologic cancer cell panel viability, ATPlite luminescence, 48 h; series mostly up to 57.5 µM
Summary of the method: as §2

Es-2 = assay: as above; conditions: Gynecologic cancer cell panel viability, ATPlite luminescence, 48 h; series mostly up to 57.5 µM
Summary of the method: as §2

HeLa = assay: as above; conditions: Gynecologic cancer cell panel viability, ATPlite luminescence, 48 h; series mostly up to 57.5 µM
Summary of the method: as §2

MKL-2 = assay: qHTS assay to identify novel small-molecules to repurpose for Merkel cell carcinoma treatment (AID 1296009); conditions: MCC and control cell lines, CellTiter-Glo viability, 72 h; series mostly up to 46 µM; further: nearly all actives have a fitted effect of over 60% in size
Summary of the method: as §1
Potency means the concentration at half of the fitted maximal effect.

## COc1cc(C(C)=O)ccc1OCCCN1CCC(c2noc3cc(F)ccc23)CC1
MKL-1
  Potency: inactive
NIH3T3
  outcome: inactive
UISO
  Potency: inactive
WaGa
  Potency: inactive
C33A
  Potency: inactive
CAOV3
  Potency: inactive
CASKI
  Potency: inactive
Es-2
  Potency: inactive
HeLa
  Potency: inactive

## CCCS(=O)c1ccc2nc(NC(=O)OC)[nH]c2c1 (centres undefined)
MKL-1
  Potency: inactive
C33A
  Potency: inactive
CAOV3
  Potency: inactive
CASKI
  Potency: inactive
Es-2
  Potency: inactive

## CN(C)C(=O)[C@H](O)[C@H](Cc1ccccc1)NC(=O)c1cc2cc(Cl)ccc2[nH]1
MKL-2
  Potency: inactive
NIH3T3
  outcome: inactive
UISO
  Potency: 4.18 µM (active)
WaGa
  Potency: inactive
C33A
  Potency: inactive
CAOV3
  Potency: inactive
CASKI
  Potency: inactive
Es-2
  Potency: inactive
HeLa
  Potency: inactive

## O=Nc1c(-c2c(O)[nH]c3cc(Br)ccc23)[nH]c2ccccc12
MKL-2
  Potency: 16.6 µM (active)
UISO
  Potency: 0.059 µM (active)

## Oc1ccc(-c2nc(-c3ccc(F)cc3)c(-c3ccncc3)[nH]2)cc1
MKL-2
  Potency: 20.9 µM (active)
NIH3T3
  outcome: inactive
UISO
  Potency: inactive

## CCc1nc(N)nc(N)c1-c1ccc(Cl)cc1
MKL-1
  Potency: inactive
MKL-2
  Potency: inactive
WaGa
  Potency: 11.9 µM (active)
C33A
  Potency: 5.01 µM (active)
CAOV3
  Potency: inactive
Es-2
  Potency: 4470 nM (active)
HeLa
  Potency: 14100 nM (active)

## CCOC(=O)C(C)Oc1cccc2c(=O)n(CC(=O)Nc3ccc4c(c3)OCCO4)ccc12 (centres undefined)
MKL-1
  Potency: inactive
UISO
  Potency: inactive
WaGa
  Potency: inactive

## O=C1c2ccccc2-c2n[nH]c3cccc1c23
MKL-1
  Potency: 3.32 µM (active)
WaGa
  Potency: 2.64 µM (active)

## Cc1cccc(C)c1OCC(=O)N[C@@H](Cc1ccccc1)[C@@H](O)C[C@H](Cc1ccccc1)NC(=O)[C@H](C(C)C)N1CCCNC1=O
C33A
  Potency: inactive
CAOV3
  Potency: inactive
CASKI
  Potency: inactive
Es-2
  Potency: inactive
HeLa
  Potency: inactive

## C=C(c1ccc(C(=O)O)cc1)c1cc2c(cc1C)C(C)(C)CCC2(C)C
C33A
  Potency: inactive
CAOV3
  Potency: inactive
CASKI
  Potency: inactive
Es-2
  Potency: inactive
HeLa
  Potency: inactive

## O=c1ccc2ccc(O)c(O)c2o1
UISO
  Potency: inactive

## COCCCN1CCC(NC(=O)c2cc(Cl)c(N)c3c2OCC3)CC1
C33A
  Potency: inactive
CASKI
  Potency: inactive
Es-2
  Potency: inactive
HeLa
  Potency: inactive

## NCCCCNCCCN
MKL-2
  Potency: 8.33 µM (active)
UISO
  Potency: inactive

## C[C@H](Cc1ccc(O)c(O)c1)[C@@H](C)Cc1ccc(O)c(O)c1
MKL-1
  Potency: 11.8 µM (active)
MKL-2
  Potency: 18.7 µM (active)
WaGa
  Potency: 18.7 µM (active)

## Oc1ccc2ccccc2c1SSc1c(O)ccc2ccccc12
MKL-2
  Potency: 20.9 µM (active)
NIH3T3
  outcome: inactive

## CC(C)[N+]1(C)[C@@H]2CC[C@H]1CC(OC(=O)C(CO)c1ccccc1)C2 (some centres undefined)
MKL-1
  Potency: inactive
NIH3T3
  outcome: inactive
UISO
  Potency: inactive
WaGa
  Potency: 18.7 µM (active)

## O=C1CCc2ccc(OCCCCN3CCN(c4cccc(Cl)c4Cl)CC3)cc2N1
MKL-1
  Potency: inactive
UISO
  Potency: inactive
WaGa
  Potency: inactive
C33A
  Potency: inactive
CAOV3
  Potency: inactive
CASKI
  Potency: inactive
HeLa
  Potency: inactive

## CC(C)Oc1ccc2c(=O)c(-c3ccccc3)coc2c1
CAOV3
  Potency: 22.4 µM (active)
Es-2
  Potency: 5010 nM (active)
HeLa
  Potency: 28200 nM (active)

## CCCCN(CCCC)CCC(O)c1cc2c(Cl)cc(Cl)cc2c2cc(C(F)(F)F)ccc12 (centres undefined)
C33A
  Potency: inactive
CASKI
  Potency: inactive
Es-2
  Potency: inactive
HeLa
  Potency: inactive

## CCCCCCCCOc1ccccc1C(=O)Nc1ccc(C(=O)OCC[N+](C)(CC)CC)cc1
MKL-2
  Potency: 16.6 µM (active) and 5.96 µM (active)
UISO
  Potency: 15 µM (active)
WaGa
  Potency: 29.9 µM (active)
C33A
  Potency: inactive
Es-2
  Potency: inactive
HeLa
  Potency: inactive

## COc1cc(Nc2c(C#N)cnc3cc(OCCCN4CCN(C)CC4)c(OC)cc23)c(Cl)cc1Cl
MKL-1
  Potency: 8.41 µM (active) and inactive
MKL-2
  Potency: inactive
WaGa
  Potency: 29.9 µM (active) and inactive
C33A
  Potency: 14.1 µM (active)
Es-2
  Potency: 6.31 µM (active) and 14.1 µM (active)
HeLa
  Potency: 25.1 µM (active) and inactive

## CN1CCC(=C2c3ccccc3CCc3sccc32)CC1
MKL-1
  Potency: inactive
NIH3T3
  outcome: inactive
UISO
  Potency: inactive
WaGa
  Potency: inactive
CAOV3
  Potency: inactive
CASKI
  Potency: inactive
Es-2
  Potency: inactive
HeLa
  Potency: inactive

## CCCCc1ccc2nc(NC(=O)OC)[nH]c2c1
C33A
  Potency: 0.794 µM (active)
CAOV3
  Potency: inactive
Es-2
  Potency: 562 nM (active)
HeLa
  Potency: 398 nM (active)

## CC(=O)O[C@H]1C(=O)[C@@]2(C)C([C@H](OC(=O)c3ccccc3)[C@]3(O)C[C@H](OC(=O)[C@H](O)[C@@H](NC(=O)c4ccccc4)c4ccccc4)C(C)=C1C3(C)C)[C@]1(OC(C)=O)CO[C@@H]1C[C@@H]2O (some centres undefined)
MKL-1
  Potency: inactive
MKL-2
  Potency: inactive
Es-2
  Potency: 282 nM (active)
HeLa
  Potency: 79.4 nM (active)

## N=C(N)c1ccc2cc(OC(=O)c3ccc(N=C(N)N)cc3)ccc2c1
MKL-1
  Potency: inactive
UISO
  Potency: inactive
WaGa
  Potency: inactive and 26.6 µM (active)
C33A
  Potency: inactive
CASKI
  Potency: inactive
Es-2
  Potency: inactive
HeLa
  Potency: inactive

## O=C(NOCC1CC1)c1ccc(F)c(F)c1Nc1ccc(I)cc1Cl
MKL-1
  Potency: 18.8 µM (active) and 20.9 µM (active)
UISO
  Potency: 15 µM (active)
WaGa
  Potency: 15 µM (active)
C33A
  Potency: inactive
CASKI
  Potency: inactive
Es-2
  Potency: inactive
HeLa
  Potency: inactive

## O=C(O)c1cc(=O)c2c(OCC(O)COc3cccc4oc(C(=O)O)cc(=O)c34)cccc2o1
C33A
  Potency: inactive
CAOV3
  Potency: inactive
CASKI
  Potency: inactive
Es-2
  Potency: inactive
HeLa
  Potency: inactive

## Nc1cccc2c1CN(C1CCC(=O)NC1=O)C2=O (centres undefined)
MKL-1
  Potency: inactive
MKL-2
  Potency: inactive
UISO
  Potency: inactive
C33A
  Potency: inactive
CASKI
  Potency: inactive
Es-2
  Potency: inactive
HeLa
  Potency: inactive

## CN1C(C(=O)Nc2ccccn2)=C(O)c2sccc2S1(=O)=O
C33A
  Potency: inactive
CAOV3
  Potency: inactive
CASKI
  Potency: inactive
Es-2
  Potency: inactive
HeLa
  Potency: inactive

## CCCOc1ccc2nc(NC(=O)OC)[nH]c2c1
CAOV3
  Potency: inactive
Es-2
  Potency: 631 nM (active)
HeLa
  Potency: 282 nM (active)

## Cc1ccc(C(=O)c2cc(O)c(O)c([N+](=O)[O-])c2)cc1
MKL-1
  Potency: inactive
UISO
  Potency: inactive
WaGa
  Potency: inactive
C33A
  Potency: inactive
CASKI
  Potency: inactive
Es-2
  Potency: inactive

## CN(C)[C@@H](CCOc1cccc2ccccc12)c1ccccc1
MKL-1
  Potency: inactive
UISO
  Potency: inactive
C33A
  Potency: inactive
CASKI
  Potency: inactive
Es-2
  Potency: inactive
HeLa
  Potency: inactive

## COc1c2occc2cc2ccc(=O)oc12
C33A
  Potency: inactive
CAOV3
  Potency: inactive
CASKI
  Potency: inactive
Es-2
  Potency: inactive
HeLa
  Potency: inactive

## COC1=C(OC)C(=O)C(CCCCCCCCCCO)=C(C)C1=O
MKL-1
  Potency: 15 µM (active)
NIH3T3
  outcome: inactive
CAOV3
  Potency: inactive
CASKI
  Potency: inactive
HeLa
  Potency: inactive
